Experimental findings from PubChem BioAssay (NCI) are described below.

Molecules are shown by their SMILES. Compounds without any hit were thinned out: in the full panel of roughly 79,000, 15% have a hit. Unmarked numbers belong to inactive results. Activity calls are given as the source filed them. No stated cut-off is given here; in the data, active means growth inhibition above about 70%; inactive means the rest.

This assay in a line: NCI Yeast Anticancer Drug Screen. Data for the sgs1 strain (AID 173).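 Further: 0% = growth of vehicle-only control cultures.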 To be noted: S. cerevisiae sgs1 mutant, active compounds read high. As for the experimental part: Growth inhibition of yeast strains with defined genetic alterations is measured as a screen for potential anti-cancer activity. Selected strains with alterations in DNA damage repair or cell cycle control were exposed to compounds and growth inhibition was measured relative to vehicle treated controls. The strain used in this assay is sgs1

For the compound `C=C1C(=O)OC2CC1C(OC(C)=O)C/C(C)=C/CC/C(C)=C\CCC2(C)O` (stereo not given), the growth inhibition is, setting by setting: (at 1.2 µM) 13%; (at 3.7 µM) 27%; (at 11.0 µM) 40%; (at 33.0 µM) 55%; (at 100.0 µM) 90% (active).

With `CCOC(=O)C#Cc1ccc([N+](=O)[O-])cc1`, the growth inhibition is, setting by setting: (at 1.2 µM) 1%; (at 3.7 µM) 0%; (at 11.0 µM) 5%; (at 33.0 µM) 6%; (at 100.0 µM) 15%.

Turning to `O=[N+]([O-])c1ccc(N/N=C/Cc2ccccc2)c([N+](=O)[O-])c1`, the growth inhibition (at 1.2 µM) is -4%; the growth inhibition (at 3.7 µM) was -1%; the growth inhibition (at 11.0 µM) is 2%; the growth inhibition (at 33.0 µM) is 9%; the growth inhibition (at 100.0 µM) is 22%.

As for `O=[N+]([O-])c1cccc2nc3ccccc3c(NCCCn3ccnc3[N+](=O)[O-])c12`, the growth inhibition was 61% (at 1.2 µM); 74% (active) (at 3.7 µM); 85% (active) (at 11.0 µM); 90% (active) (at 33.0 µM); 93% (active) (at 100.0 µM).

For the compound `N#CC1=C(N)N(/N=C/c2ccccc2)C(c2ccccc2)C1(C#N)C#N` (stereo not given), the growth inhibition (at 1.2 µM) is 15%; the growth inhibition (at 3.7 µM) is 41%; the growth inhibition (at 11.0 µM) is 80% (active); the growth inhibition (at 33.0 µM) is 93% (active); the growth inhibition (at 100.0 µM) was 95% (active).

`C[C](C)(C)[Ge]([O][Ge]([c]1ccccc1)[c]1ccccc1)([O][Ge]([c]1ccccc1)[c]1ccccc1)[C](C)(C)C`: the growth inhibition was 8% (at 1.2 µM); 27% (at 3.7 µM); 71% (active) (at 11.0 µM); 78% (active) (at 33.0 µM); 76% (active) (at 100.0 µM).

`CCCC(=O)Oc1ccc(/C=N/NC(N)=S)nc1`: the growth inhibition reads like this: (at 1.2 µM) -10%; (at 3.7 µM) -5%; (at 11.0 µM) -2%; (at 33.0 µM) -9%; (at 100.0 µM) -1%.

Consider `O=c1ccc(=O)n(-c2ccccc2)[nH]1`, for which the growth inhibition is 15% (at 1.2 µM); 27% (at 3.7 µM); 58% (at 11.0 µM); 89% (active) (at 33.0 µM); 98% (active) (at 100.0 µM).
